Screening data as filed in PubChem BioAssay.
FBA Mtb inh: Mtb fructose-bisphosphate aldolase inhibition. hit rate 2.3% among 360,000. P9WQA3. inhibition, % at 1 µM. AID 588726. purified M. tuberculosis FBA, fluorescence read-out; in the data active means inhibition above about 27%
Target sequence (P9WQA3 whole entry, looked up): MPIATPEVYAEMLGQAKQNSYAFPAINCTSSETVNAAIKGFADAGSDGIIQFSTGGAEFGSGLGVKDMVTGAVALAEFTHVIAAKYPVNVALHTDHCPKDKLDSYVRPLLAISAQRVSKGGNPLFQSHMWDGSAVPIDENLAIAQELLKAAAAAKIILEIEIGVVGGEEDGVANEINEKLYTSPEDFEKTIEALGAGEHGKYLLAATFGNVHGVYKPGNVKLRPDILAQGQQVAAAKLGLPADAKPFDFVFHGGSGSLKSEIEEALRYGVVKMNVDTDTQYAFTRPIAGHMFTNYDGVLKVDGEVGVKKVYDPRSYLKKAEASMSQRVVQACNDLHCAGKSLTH
CCHFV vOTU inh: blocks the CCHF virus ovarian tumor domain protease. inhibition, % at 11.5 µM. CCHFV vOTU protease, Pep-AMC fluorescence. AID 651958. hit rate 0.55% among 370,000
3CLpro inhibitor: SARS-CoV 3CLpro protease inhibition; inhibition, % at 6 µM; recombinant SARS-CoV 3CLpro, quenched FRET peptide cleavage; P0C6X7; hit rate 0.14% among 290,000; in the data active means inhibition above about 12%
RecA splice inh: Mtb RecA intein splicing inhibition. P9WHJ3. hit rate 0.75% among 290,000. AID 2221. cell-free RecA intein splicing, fluorescence. inhibition, % (no concentration beside the values); in the data active means inhibition above about 30%
DUSP3 inh: blocks human VHR1 dual specificity phosphatase; P51452; recombinant VHR phosphatase, pNPP absorbance; inhibition, % at 13.3 µM; hit rate 0.52% among 290,000; in the data active means inhibition above about 50%
Target sequence (P51452 whole entry, looked up): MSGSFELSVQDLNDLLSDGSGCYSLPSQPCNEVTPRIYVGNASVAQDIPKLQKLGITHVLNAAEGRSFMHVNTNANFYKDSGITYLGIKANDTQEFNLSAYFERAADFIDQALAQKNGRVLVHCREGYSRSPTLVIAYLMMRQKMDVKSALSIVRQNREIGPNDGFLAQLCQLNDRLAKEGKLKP
GDH-TPI inh: GDH-TPI coupled enzyme inhibition counter-screen; GDH-TPI coupled enzyme counterscreen, NADH absorbance; inhibition, % at 4.8 µM; hit rate 1.2% among 360,000; AID 588335
Hits are given with their value; – = inactive; · = not tested or not shown; + = active, no number. Only some compounds are listed: those with a hit (about 4.7% of all), similar ones and a draw of the others. Unless noted, no stated cut-off is given here; in the data, active means inhibition above about 30%; inactive means the rest.

SMILES | FBA Mtb inh | CCHFV vOTU inh | 3CLpro inhibitor | RecA splice inh | DUSP3 inh | GDH-TPI inh
COc1ccc2c(c1)c(=O)oc1c(C)c(OCc3ccc(C(=O)O)cc3)ccc12 | – | · | – | – | 51.9 | –
O=[N+]([O-])c1ccn(-c2nc(-c3cccs3)cc(C(F)(F)F)n2)n1 | – | – | – | – | 54.1 | –
CCOc1ccc(S(=O)(=O)N2CCN(C(=O)c3ccncc3)CC2)cc1 | – | – | – | – | – | –
COC(=O)Cc1c(C)[nH]n(-c2cc(Cl)cc(Cl)c2)c1=O | – | – | – | 40 | – | –
O=C(COc1ccccc1[N+](=O)[O-])N/N=C/C=C/c1ccco1 | – | – | – | – | – | 49
Cc1sc2nc(-c3ccncc3)[nH]c(=O)c2c1-c1ccccc1 | · | · | – | – | – | ·
CC(=O)N(C)C[C@@H]1OCc2ccccc2-c2c(n(C)c3ccccc23)C(=O)N([C@@H](C)CO)C[C@@H]1C | · | – | · | · | · | ·
O=C(/C=C/c1ccc([N+](=O)[O-])cc1)Nc1cccc(S(=O)(=O)NC2=NCCCCC2)c1 | – | – | · | · | · | 41
N#Cc1nc(-c2cccc3ccccc23)oc1NCC1CCCO1 (stereo unspecified) | + | – | – | – | – | –
O=C(NCc1ccccc1Cl)/C(=C\c1cccnc1)NC(=O)c1ccccc1 | – | – | – | – | 58 | –
CCN(CC)CC(C)(C)C(=O)/C=C/c1ccc(/C=C/C(=O)C(C)(C)CN(CC)CC)cc1 | – | – | · | · | · | 59
Cc1ccc(NC(=O)C2CCN(S(=O)(=O)c3ccc4c(c3)C(C)(C)C(=O)N4C)CC2)c(C)c1 | – | – | – | – | – | –
Cc1nc2ccccc2c(=O)n1/N=C/c1ccc(O)cc1O | – | – | – | – | – | –
COC1OC(CO)C(N=C(C)C)C1O (stereo unspecified) | – | – | · | · | · | –
COc1cccc(C(=O)Nc2ccc3c(cc2=O)[C@@H](NC(C)=O)CCc2cc(OC)c(OC)c(OC)c2-3)c1 | – | · | – | – | – | –
CC(C)C[C@H]1COc2cccc(N3CCOCC3)c2S(=O)(=O)N1 | · | – | · | · | · | ·
COc1cccc(-c2nn(C)c3sc(C(=O)NCc4ccc5c(c4)OCO5)cc23)c1 | – | – | – | – | – | –
COc1ccccc1-c1cc(C(=O)N/N=C/c2ccc(C)o2)c2ccccc2n1 | – | – | – | – | – | 49
O=C(O)c1ccc(N/N=C/c2ccc(OC(=O)c3ccccc3Cl)cc2)cc1 | – | – | – | – | – | 41
Cc1cccc(CSC(Nc2ccc(F)cc2)=C(C#N)C#N)c1 | – | – | – | 53 | – | –
CCC(CCNC(=O)c1ccccc1)(CCNC(=O)c1ccccc1)[N+](=O)[O-] | – | – | · | · | · | –
COc1ccc(-c2nc3ccccc3s2)cc1O | – | – | – | – | – | 36.2
O=C(Cn1nc(Cc2ccncc2)c2ccccc2c1=O)N1CCc2ccccc2C1 | – | 66 | – | · | – | –
CCOC(=O)N1CCN(c2c(N3CCc4ccccc43)c(=O)c2=O)CC1 | – | – | – | – | – | 51
c1ccc(C(c2nnnn2C2CCCCC2)N2CCc3ccccc3C2)nc1 (stereo unspecified) | 69 | · | – | – | – | –
SMILES | FBA Mtb inh | CCHFV vOTU inh | 3CLpro inhibitor | RecA splice inh | DUSP3 inh | GDH-TPI inh
COc1cc2ccc(=O)oc2cc1O | + | – | · | · | · | –
CCCc1cc(=O)oc2cc(OC(C)C(=O)NCC3CCC(C(=O)O)CC3)ccc12 (stereo unspecified) | – | – | – | – | – | –
Nc1c(Sc2ccccc2)c(=O)[nH]c(=O)n1Cc1ccccc1 | – | – | – | – | · | –
COC(=O)CSc1nc2ccccc2n1CC(=O)N(C(C)C)C(C)C | – | – | – | – | 52 | –
FC(F)(F)c1cccc(-c2cc3nc(NCCCn4ccnc4)ccn3n2)c1 | – | – | · | · | · | –
COc1ccc(OC)c(C=NNC(=O)c2ccccc2NS(=O)(=O)c2cccs2)c1 | – | – | · | · | · | 31.0
COc1ccc(-c2nc3ccc(Cl)cn3c2NC2CCCCC2)cc1SC1CCCCC1 | – | – | · | · | · | –
COc1ccccc1CNC(=O)C1CCCN(S(=O)(=O)c2c(C)[nH]c(=O)[nH]c2=O)C1 (stereo unspecified) | 65 | – | – | – | – | –
CCOC(=O)c1c(NC(=O)C(C)Sc2nnc(C)c(=O)[nH]2)sc2c1CCCC2 (stereo unspecified) | – | – | – | – | – | –
COC(=O)C1=C(C)N(C)C(=NCc2ccc3c(c2)OCO3)NC1c1cccc(C(F)(F)F)c1 (stereo unspecified) | · | – | · | · | · | ·
Cc1cc(=O)oc(C)c1C(=O)NCc1c(F)cc(F)cc1F | – | – | – | – | – | 36
COC(=O)C1=C(C)N(Cc2ccc(C(F)(F)F)cc2)C(=NCc2ccc3c(c2)OCO3)NC1c1ccccc1C(F)(F)F (stereo unspecified) | · | – | · | · | · | ·
COCCN1C(=O)CCC1(C)C(=O)Nc1ccc2c(c1)OCCO2 (stereo unspecified) | – | – | · | · | · | ·
O=C(CSc1nc(C(F)(F)F)cc(=O)[nH]1)N1CCCCCC1 | – | – | · | – | · | –
CCN(CC)C(=O)C1=C(C)N(CCCOC)C(=O)C(CC(=O)NCc2ccco2)C1 (stereo unspecified) | – | – | · | · | · | –
O=C(NN=Cc1ccccc1OC(F)F)c1ccc(NS(=O)(=O)c2cccs2)cc1 | – | – | · | · | · | 32
O=S(=O)(c1c(F)cccc1F)N1CCCC2CCCCC21 (stereo unspecified) | – | – | · | · | · | –
CCOC(=O)N1CCN(CC(=O)Nc2c(C(=O)OC)[nH]c3ccccc23)CC1 | – | – | – | – | – | –
Cc1ccn2cc(CCNC(=O)Cc3cccs3)nc2c1 | – | – | – | – | – | –
Cc1cc(Nc2ccccc2Cl)c2ccccc2n1 | – | – | · | – | · | 36.5
Cc1ccc(C(=O)N2CCNC(=O)C2CC(=O)Nc2ccccc2)cc1 (stereo unspecified) | – | – | – | – | – | –
O=S(=O)(c1ccccc1F)n1c(CN2CCOCC2)nc2ccccc21 | · | – | · | · | · | ·
O=C(CN1CCOCC1)N/N=C/c1ccc(-c2ccc(C(=O)O)cc2)o1 | – | – | – | – | – | 35.4
CCOC(=O)N1CCN(c2c(Nc3ccc4c(c3)OCCO4)c(=O)c2=O)CC1 | – | – | – | – | – | 42
COCCOC(=O)C1=C(C)NC(=O)NC1c1c(Cl)nc2ccccn2c1=O (stereo unspecified) | – | – | – | – | – | 31
SMILES | FBA Mtb inh | CCHFV vOTU inh | 3CLpro inhibitor | RecA splice inh | DUSP3 inh | GDH-TPI inh
COc1ccc(/C=C(\NC(=O)c2cccs2)C(=O)Nc2ccccc2C)cc1OC | – | – | – | – | – | 38
CC(=O)Nc1cccc(-c2nc3ccccc3[nH]2)c1 | – | – | – | – | – | –
CSCC[C@H](NC(=O)[C@H](Cc1ccccc1)n1c(=O)[nH]c2ccccc2c1=O)C(=O)N1CCC[C@H]1C(=O)O | – | – | – | – | – | –
c1ccc2c(c1)-c1nc3ccccc3cc1C2N1CCCCC1 (stereo unspecified) | – | – | · | · | · | –
O=C1NC(=O)C2(CCCc3c([N+](=O)[O-])cccc32)N1 (stereo unspecified) | – | – | · | · | · | –
CN(C)CCOC(=O)NCC12CC3CC(CC(C3)C1)C2 | – | – | – | – | – | –
COc1cc(/C=N/NC(=O)c2cn(-c3cccc(C)n3)cn2)ccc1O | – | – | – | – | – | 34
CCN(CC)S(=O)(=O)c1ccc(NC(=O)COc2c(OC)cccc2OC)cc1 | – | – | – | – | 56 | –
Oc1cccc(-c2nc3ccccc3s2)c1 | – | – | – | – | – | –
